Bioassay records as filed in PubChem BioAssay.
Only some compounds are listed: those with a hit (about 1.8% of all), similar ones and a draw of the others.
ARNT TACC3 PPI = ARNT/TACC3 interaction disruption; AlphaScreen His-ARNT PAS-B/GST-TACC3 binding, luminescence; TACC3 fragment carries E629A point mutation; inhibition, % at 9.99 µM; 0.66% of 390,000 active;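 active = mean inhibition of replicates at least 50% and at least half of replicates each reaching 50%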;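 note: 0% = complete ARNT plus TACC3 wells and 100% = ARNT alone without TACC3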
GSIS activator = primary screen for activators of insulin secretion dependent on glucose, INS-1E cells, GLuc reporter luminescence; INS-1E GLuc reporter insulin secretion, 2-3 h; activation, % at 16.6 µM; 0.61% of 370,000 active;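 active = lowest replicate activation of at least 40%, so every replicate reaches that level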;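 note: 0% = median of neutral control wells and 100% = median of IBMX positive control wells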
hiPSC survival = hiPSC single-cell survival enhancement; 0.044% of 360,000 active; survival enhancement, % at 20 µM; ATPlite luminescence; 100% = ROCK inhibitor wells, 0% = DMSO; in the data active = survival enhancement above about 18%;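 note: cells exposed to compounds for 16 hours before the ATP read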
NRP1-CendR mod = modulators of CendR peptide binding to human neuropilin-1 | O14786 | FAM-RPARPAR peptide binding to NRP-1, fluorescence polarization | inhibition, % at 25 µM | 0.85% of 360,000 active;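 active = inhibition or corrected inhibition above about 18%, plus a signal ratio from 0.5 to 1.5, limit read from the data, passing the limit was not always enough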
ABCB6 inh 2 = human ABCB6 transporter inhibition; Q9NP58; K562-ABCB6 porphyrin accumulation, flow cytometry, 1 h; active compounds read low; fluorescence ratio to DMSO, % at 10 µM; 0.19% of 360,000 active;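 active = fluorescence ratio to DMSO below 75%, the collection mean minus 3 SD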;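 note: signal is porphyrin accumulated inside mitochondria; 100% equals median channel fluorescence of DMSO control wells; lower ratio means ABCB6 inhibition with less porphyrin fluorescence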
Target sequence (Q9NP58 whole entry, looked up): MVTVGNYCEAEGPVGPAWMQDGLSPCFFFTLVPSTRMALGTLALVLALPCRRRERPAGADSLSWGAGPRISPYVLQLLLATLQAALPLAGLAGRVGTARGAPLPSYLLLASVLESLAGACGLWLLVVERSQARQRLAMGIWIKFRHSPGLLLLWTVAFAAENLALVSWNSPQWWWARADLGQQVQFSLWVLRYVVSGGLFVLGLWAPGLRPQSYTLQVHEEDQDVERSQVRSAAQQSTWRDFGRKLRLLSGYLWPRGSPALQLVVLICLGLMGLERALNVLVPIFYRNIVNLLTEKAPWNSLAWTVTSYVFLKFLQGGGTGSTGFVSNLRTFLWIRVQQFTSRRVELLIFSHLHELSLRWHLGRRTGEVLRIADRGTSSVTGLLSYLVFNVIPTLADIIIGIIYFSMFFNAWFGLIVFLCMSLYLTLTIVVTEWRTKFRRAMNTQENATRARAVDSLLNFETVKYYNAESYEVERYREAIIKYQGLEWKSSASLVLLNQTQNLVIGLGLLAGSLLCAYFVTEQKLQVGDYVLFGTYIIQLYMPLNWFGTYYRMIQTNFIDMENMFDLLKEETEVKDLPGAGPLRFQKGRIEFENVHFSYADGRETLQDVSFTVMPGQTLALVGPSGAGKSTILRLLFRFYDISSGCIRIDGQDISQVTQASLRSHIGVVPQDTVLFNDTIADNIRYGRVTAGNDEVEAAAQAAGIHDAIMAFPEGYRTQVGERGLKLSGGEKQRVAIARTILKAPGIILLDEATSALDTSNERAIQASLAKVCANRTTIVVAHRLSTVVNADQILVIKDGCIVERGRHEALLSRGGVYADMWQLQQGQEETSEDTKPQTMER
Numbers without * were called inactive; / = no result given.

SMILES	ARNT TACC3 PPI	GSIS activator	hiPSC survival	NRP1-CendR mod	ABCB6 inh 2
COc1ccc(-c2nc(CN3CCC(C(=O)NC4CCCC4)CC3)c(C)o2)cc1OC	-1.0	28.7	-0.7	4.5	91.0
Cc1ccc(SCc2c(C#N)c3ccccc3n2C)cc1	-2.2	/	-2.8	1.2	92.0
COc1cc(C(=O)OCC(=O)Nc2c(F)c(F)c(F)c(F)c2F)cc(OC)c1OC	-0.9	/	0.5	21.1*	101.0
CCOc1ccc(NC(=O)[C@@H](NC(=O)OCc2ccccc2)[C@@H](C)CC)cc1	-7.3	49.3*	0.9	-6.0	105.0
O=C1NCCN1c1ccccc1	/	1.8	28.6*	15.0	95.0
C[C@@H]1CN([C@@H](C)CO)S(=O)(=O)c2ccc(C#CC3CC3)cc2O[C@@H]1CN(C)S(C)(=O)=O	3.0	7.8	/	/	/
O=C(C[C@@H]1CC[C@@H]2NC[C@H](O)COC[C@H]2O1)Nc1ccc(-c2ccccc2)cc1	-0.5	6.0	/	/	/
C[C@H](CO)N1C[C@H](C)[C@H](CN(C)S(=O)(=O)c2cccs2)OCCCC[C@H](C)Oc2ccc(NC(=O)Nc3ccc4c(c3)OCO4)cc2C1=O	-4.9	-6.3	/	/	/
COc1ccc(C[C@H]2CN3C(=NC[C@@H]3C(C)C)N2CCNC(=O)CCC2CCCCC2)cc1	2.2	-14.4	-3.1	-2.2	93.0
Cc1ccc(S(=O)(=O)N[C@H]2C=C[C@H](CC(=O)N3CCC(Cc4ccccc4)CC3)O[C@@H]2CO)cc1	-15.6	-27.4	/	/	/
Cc1ccc(C2N=C(N)Nc3nc4ccccc4n32)cc1 (centres undefined)	19.8	-8.8	-1.9	12.8	98.0
Cc1cc(NC(=O)CCC(=O)N(c2ccccc2)C(C(=O)NC2CCCC2)c2ccccc2)no1 (centres undefined)	1.5	/	0.9	-7.4	92.0
O=C(Nc1ccccc1Cl)c1cc(C2CCCCN2C(=O)CCc2ccccc2)on1 (centres undefined)	/	-11.6	3.1	1.4	96.0
Cc1ccc(-c2nnc(N3CCN(C(=O)CN4C(=O)c5ccccc5C4=O)CC3)c3ccccc23)cc1	-3.8	52.9*	-0.9	-5.7	91.0
CN(C)c1ccc(/C=N/NC(=O)c2ccccc2Cl)cc1	/	52.4*	1.1	13.5	98.0
CSc1nc2ncnc(N)c2[nH]1	7.8	-9.1	-0.5	-5.2	102.0
Cc1cc(C)c(S(=O)(=O)/N=C2\C=C(Nc3ccc(C(=O)O)cc3)C(=O)c3ccccc32)c(C)c1	/	6.2	-0.6	22.8	102.0
Cc1ccc(/C=C/C2=NN(C)C(=O)CC2)cc1	-4.3	-2.8	-3.6	36.0*	102.0
C[C@@H]1CN([C@H](C)CO)C(=O)c2cccc(NC(=O)Nc3ccc4c(c3)OCO4)c2O[C@@H]1CN(C)Cc1ccc(-c2ccccc2)cc1	16.9	-9.3	/	/	/
Nc1[nH]c(C(=O)c2ccccc2)c(-c2c(F)cccc2F)c1C(=O)c1ccc(Cl)c(Cl)c1	/	176.6*	-0.1	-10.8	115.0
COc1ccc(-c2cc(C(F)(F)F)n3nc(C(=O)O)cc3n2)cc1OC	30.3	48.1*	-0.4	6.5	101.0
COc1cc(C2C=C(Nc3ccccc3)C(=O)N2c2ccccc2)ccc1O (centres undefined)	36.2	-6.1	-1.3	2.8	94.0
C[C@@H](NC(=O)c1ncn(Cc2ccccc2)c1C(=O)N[C@H](C)c1ccccc1)c1ccccc1	3.0	1.0	-0.8	8.5	99.0
C[C@H]1CN([C@@H](C)CO)C(=O)Cc2cc(NS(=O)(=O)c3ccccc3)ccc2O[C@@H]1CN(C)CC1CCCCC1	-4.5	-1.0	/	/	/
Cc1ccc2nc(NC(=O)C3=NN(c4ccccc4)C(=O)CC3)sc2c1	-1.9	1.6	-2.0	-3.8	109.0
SMILES	ARNT TACC3 PPI	GSIS activator	hiPSC survival	NRP1-CendR mod	ABCB6 inh 2
COc1cc(/C=N/NC(=O)CNC(=O)c2cccs2)ccc1O	-14.6	45.9*	-1.0	7.4	98.0
CNC(=O)c1nnsc1S(=O)c1ccc(Cl)cc1 (centres undefined)	-28.4	139.5	-6.2	8.0	108.0
COc1ccc(N2CCN(C(=O)c3ccc(Br)cc3)CC2)c([N+](=O)[O-])c1	2.8	-31.1	0.1	16.4*	91.0
Cc1ccc(NC2=C(N3CCOCC3)C(=O)c3ccccc3C2=O)cc1	61.7*	/	-1.3	8.0	104.0
O=C(O)CNc1nc(-c2ccccc2)c2cc([N+](=O)[O-])ccc2n1	10.6	60.9*	2.3	-9.2	91.0
COc1ccc2c3c(n(C)c2c1)[C@H](CO)N(Cc1ccc2c(c1)OCO2)CC31CN(C)C1	/	7.5	/	/	/
CCCN(CCC)C(=O)Cn1c(=O)c2ccccc2n2c(=S)sc(-c3ccccc3C)c12	3.8	-23.6	-0.5	-6.4	106.0
O=C(NN=Cc1ccccc1O)C1CC1	38.7*	0.1	2.8	-1.0	95.0
C[C@H](CO)N1C[C@H](C)[C@H](CN(C)C)Oc2ncc(C#Cc3ccccc3)cc2C1=O	/	3.0	/	/	/
CCC1=C(OC(=O)N(CC)CC)N2C(=O)OC(=NCC(=O)OC)[C@]2(C)[C@H]2C1=CC[C@H]1C(=O)N(CC(=O)OC)C(=O)[C@H]12	-3.9	9.3	-2.5	24.1*	100.0
COc1ccc(C2=CC(=O)C[C@H](c3ccc(OC)c(OC)c3)C2)cc1	3.8	-18.2	1.7	20.6*	90.0
OCCNc1nc(-c2ccccc2)c2cc(Br)ccc2n1	-7.9	59.3*	0.3	-1.4	97.0
Cc1cc(NC(=O)CCC(=O)N(c2cccc(F)c2)C(C(=O)NC2CCCC2)c2ccccc2)no1 (centres undefined)	-3.8	4.6	-0.6	25.6*	85.0
O=C1NCCCC1C(=O)N/N=C/c1cc([N+](=O)[O-])ccc1O (centres undefined)	69.7*	8.3	-0.2	-14.8	103.0
COc1cc(/C=c2\sc3nc(=O)c(-c4ccccc4)nn3c2=O)ccc1OCCC(C)C	-3.0	-3.2	-0.8	40.0*	97.0
CN1c2ccc(-c3ccccc3F)cc2[C@@H]2[C@@H](CCN2C(=O)NC2CCCCC2)[C@@H]1CO	/	-17.7	/	/	/
CC(=O)N1CCN(c2nnc(-c3ccccc3)c3ccccc23)CC1	-25.3	40.5*	0.1	-4.5	95.0
COc1ccc(/C=N/NC(=O)c2cccc(NC(=O)c3ccccc3Cl)c2)c(OC)c1	/	10.0	-3.0	31.8*	107.0
O=C(c1cccc(NS(=O)(=O)c2cccc(F)c2)c1)N1CCCC1	-18.5	10.3	0.8	26.6*	103.0
O=C(NCC[C@H]1CC[C@@H](NC(=O)C2CCCCC2)[C@@H](CO)O1)c1cc(Cl)cc(Cl)c1	/	-11.6	/	/	/
O=C(c1cccnc1)N1CC2(C1)[C@@H](c1ccccc1)[C@@H](CO)N2C(=O)c1cccnc1	/	4.7	/	/	/
O=S(=O)(O)c1cc(O)c2cc(Nc3ccccc3)ccc2c1	19.5	/	-0.3	41.9*	101.0
OC(CCc1ccncc1)COc1ccccc1 (centres undefined)	0.0	-4.6	2.4	20.5*	97.0
O=C(COC(=O)c1cc(-c2cccs2)nn1-c1ccccc1)Nc1cccc([N+](=O)[O-])c1	-4.9	-1.7	2.1	-2.7	97.0
Cc1ccc(NS(=O)(=O)c2ccc(NS(=O)(=O)c3cccs3)cc2)cc1	-1.4	/	-0.7	-7.9	100.0
